Data on three molecules can be found in article PMC5540273 (PLoS ONE, 2017).
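Note: KINOMEscan kinase panel screen.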

For the test, the system named is SLK. The note with it: concentration: 1 μM,replicates: in singlicate; n = 1.
As to `Cc1ccc(Nc2ccnc(Nc3ccc4c(c3)CS(=O)(=O)C4)n2)cc1O.Cl` [GW579362], the “%Inh” value was found to be 99.2%. As for `Cl.Cl.NC[C@H](CC1CCCCC1)NC(=O)c1ccc(-c2ccnc3[nH]ccc23)s1` [GSK1581428], the figure is 75%; as for `Cc1n[nH]c2cc(Nc3ccnc(Nc4cccc(CN5CCOCC5)c4)n3)ccc12` [GW682569], 0%.
